{
  "source": "PubChem BioAssay AID431",
  "about": "(Sanford-Burnham Center for Chemical Genomics, 2006)",
  "note": "About 1,100 (1.7%) of roughly 63,000 compounds were called active. This excerpt belongs to a sample that is enriched for actives. Potency and affinity values are given separately. Unmarked numbers belong to inactive results.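 How the source made its calls: active means compounds whose percent cytotoxicity in the single-dose primary screen, scaled between solvent and toxic-drug controls, exceeds 50; inactive means the rest.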",
  "data": [
    {"test": "cytotoxicity in KRAS-transformed pancreatic duct cells, primary screen, cell-based, fluorescence, HTS (AID 431);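 further: 0% = DMSO solvent wells and 100% = doxorubicin-treated wells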", "conditions": "HPDE-C7K KRASV12 cells, Alamar Blue viability, 48 h; at 10 µM; active compounds read high", "values": [
      {"smiles": "CCOc1ccccc1N1CCN(C(=O)Nc2cccc(Cl)c2)CC1", "cytotoxicity": "-2.1%"},
      {"smiles": "O=C(OCc1ccccc1Cl)c1ccc(-n2cnnc2)cc1", "cytotoxicity": "-8%"},
      {"smiles": "C=CCOC(=O)C(C#N)c1nc2ccccc2nc1N1CCN(c2ccccc2OCC)CC1", "note": "(centres undefined)", "cytotoxicity": "4.2%"},
      {"smiles": "Cc1cc2n(n1)C(c1ccccc1Cl)Nc1ccccc1-2", "note": "(centres undefined)", "cytotoxicity": "18.6%"},
      {"smiles": "COc1ccc(S(=O)(=O)N(C)CC(=O)NC2CCCC2)cc1Cl", "cytotoxicity": "-18%"},
      {"smiles": "COc1ccc(-c2[nH]ncc2Oc2ccccc2OC)c(O)c1", "cytotoxicity": "42.5%"},
      {"smiles": "Cc1onc(-c2ccccc2)c1C(=O)Nc1ccccc1N1CCOCC1", "cytotoxicity": "4.2%"},
      {"smiles": "O=C(NC1CCCCC1)C1CCN(S(=O)(=O)c2cccc3cccnc23)CC1", "cytotoxicity": "-12.2%"},
      {"smiles": "O=C(CC1(O)C(=O)N(Cc2ccc3c(c2)OCO3)c2ccccc21)c1ccccc1", "note": "(centres undefined)", "cytotoxicity": "-28%"},
      {"smiles": "CCC(=O)Nc1ccc(NC(=O)c2c(C)nc3ccccn23)cc1", "cytotoxicity": "-2.5%"},
      {"smiles": "Cc1cccc(Cn2cnc3c(nnn3Cc3ccc(Cl)cc3)c2=O)c1", "cytotoxicity": "-2.1%"},
      {"smiles": "CCSc1nnc(NC(=O)NC(CC)(C(F)(F)F)C(F)(F)F)s1", "cytotoxicity": "19.4%"},
      {"smiles": "CC(C)OC(=O)c1c(NC(=O)c2cccs2)sc2c1CCCC2", "cytotoxicity": "-3.4%"},
      {"smiles": "CCOC(=O)c1ccc(Oc2cc(C)nc(SC)n2)cc1", "cytotoxicity": "55.4% (active)"},
      {"smiles": "OCc1nnn(-c2cccc(C(F)(F)F)c2)c1CO", "cytotoxicity": "-2.5%"},
      {"smiles": "CCn1c(SCC(=O)NCc2ccco2)nc2cccnc21", "cytotoxicity": "-20.4%"},
      {"smiles": "COCCOC(=O)C1=C(C)NC(SCC(=O)NC(C)(C)C)=C(C#N)C1c1ccco1", "note": "(centres undefined)", "cytotoxicity": "2.3%"},
      {"smiles": "N#C/C(C(=O)N1CCOCC1)=C1\\Nc2ccccc2S1", "cytotoxicity": "14.5%"},
      {"smiles": "COc1ccc(-c2nc(N)ncc2Oc2ccccc2Br)c(O)c1", "cytotoxicity": "3.7%"},
      {"smiles": "Cc1cccc(-n2c(Cc3cc(=O)[nH]c(=O)[nH]3)nnc2SCC(=O)NCc2ccco2)c1", "cytotoxicity": "-4.5%"},
      {"smiles": "Cc1nc2c3c(-c4ccccc4)c(-c4ccccc4)oc3ncn2n1", "cytotoxicity": "1%"},
      {"smiles": "CCN1CCCC1CNCc1ccc(Cl)cc1Cl", "note": "(centres undefined)", "cytotoxicity": "12.8%"},
      {"smiles": "COc1ccc(-c2nnc3n2N=C(c2ccccc2)CS3)cc1OC", "cytotoxicity": "-3%"},
      {"smiles": "O=S(=O)(NCc1cn2ccsc2n1)c1ccc2c(c1)OCCO2", "cytotoxicity": "4.2%"},
      {"smiles": "O=C(c1ccccc1)c1nnc(-c2ccncc2)o1", "cytotoxicity": "-7.9%"},
      {"smiles": "Cc1nc2cc(-c3cccc(F)c3)nn2c(C)c1CCC(=O)N1CCN(c2ccccn2)CC1", "cytotoxicity": "-4.7%"},
      {"smiles": "CC(=O)c1sc(NC(=O)C=C(C)C)nc1C", "cytotoxicity": "-0.4%"},
      {"smiles": "Cc1[nH]nc(-c2ccc(O)cc2O)c1-c1ccc(Cl)cc1", "cytotoxicity": "53.9% (active)"},
      {"smiles": "Cc1nc(NS(=O)(=O)c2cccs2)c2c3c(sc2n1)CCC3", "cytotoxicity": "10.8%"}
    ]}
  ]
}
